From PubChem
G9a block = qHTS Assay for Inhibitors of Histone Lysine Methyltransferase G9a. G9a H3K9 monomethylation, AlphaScreen, 2 h. hit rate 8.8% among 350,000. Potency, µM (top dose mostly 102 µM), usual class: inhibitors. AID 504332, 2011. Histone-lysine N-methyltransferase EHMT2 (Homo sapiens), Q96KQ7; note: nearly all actives have a fitted effect of over 75% in size
Target sequence (Q96KQ7 913-1193 limits assumed): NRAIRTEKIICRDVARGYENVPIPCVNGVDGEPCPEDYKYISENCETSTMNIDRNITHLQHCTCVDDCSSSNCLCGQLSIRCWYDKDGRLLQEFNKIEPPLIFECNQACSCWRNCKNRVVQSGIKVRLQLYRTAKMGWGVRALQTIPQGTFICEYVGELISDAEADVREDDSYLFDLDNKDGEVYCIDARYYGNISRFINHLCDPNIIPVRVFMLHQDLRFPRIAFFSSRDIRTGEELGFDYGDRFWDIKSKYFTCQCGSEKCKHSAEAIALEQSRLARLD
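Signal arises when biotinylated H3K9 peptide, once monomethylated, bridges streptavidin donor and antibody-captured acceptor beads. Enzyme at 20 nM was preincubated 15 min with test compounds; peptide 500 nM and SAM 20 uM then reacted for 2 h.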
Sfp PPTase inh = qHTS Assay for Inhibitors of Bacillus subtilis Sfp phosphopantetheinyl transferase (PPTase); 4'-phosphopantetheinyl transferase ffp (Bacillus subtilis), Q9F4F7; Biochemical Sfp PPTase activity, qHTS; Potency, µM, most hits filed as inhibitors; hit rate 3.5% among 310,000; AID 1490, 2009;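 note: the enzyme is Sfp with the accession as filed and its product quenches rhodamine fluorescence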
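Step 1, compound plus 15 nM Sfp-PPTase, 15 min, room temperature. Step 2, add rhodamine-CoA (5 uM) and BHQ-2-YbbR (12.5 uM). Step 3, read 525/598 nm fluorescence at 0 and 30 min.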
JMJD2A Tudor inh = qHTS Assay for Inhibitors of JMJD2A-Tudor Domain; Lysine-specific demethylase 4A (Homo sapiens), O75164; AlphaScreen JMJD2A-Tudor / H3K4me3 peptide binding; Potency, µM (series often up to 114 µM), actives largely listed as inhibitors; hit rate 4.4% among 390,000; note: nearly all actives have a fitted effect of over 50% in size
BAZ2B inh = qHTS Assay for Inhibitors of BAZ2B; Potency, µM (doses to about 114 µM), actives largely listed as inhibitors; AlphaScreen BAZ2B-H3K14Ac peptide displacement; hit rate 4.4% among 360,000; Bromodomain adjacent to zinc finger domain protein 2B (Homo sapiens), Q9UIF8; AID 504333, 2011; note: nearly all actives have a fitted effect of over 60% in size
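Compounds, titrated to a top concentration of 110 uM, were incubated 30 min at room temperature with preformed BAZ2B/acetyl-K14 H3 peptide complex (50 nM each). Proximity signal was measured by AlphaScreen after 20 min with beads.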
HP1b binding inh = HTS for Inhibitors of HP1-beta Chromodomain Interactions with Methylated Histone Tails; Chromobox protein homolog 1 (Homo sapiens), P83916; Potency, µM (doses to about 114 µM), hits mostly inhibitors; AlphaScreen HP1-beta / biotin-H3K9me3 peptide binding; hit rate 0.56% among 390,000; note: nearly all actives have a fitted effect of over 70% in size
Target sequence (P83916 whole entry, looked up): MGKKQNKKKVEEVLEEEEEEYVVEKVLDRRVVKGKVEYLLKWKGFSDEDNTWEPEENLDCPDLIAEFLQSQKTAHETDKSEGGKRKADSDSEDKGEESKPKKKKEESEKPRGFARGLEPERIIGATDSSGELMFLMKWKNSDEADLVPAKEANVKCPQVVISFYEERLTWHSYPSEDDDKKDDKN
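HP1-beta protein (50 nM final) preincubated 30 min at room temperature with biotinylated H3(1-18)K9me3 peptide (50 nM) in PBS pH 7.4, 0.01% Tween-20, then compound added for 30 min. AlphaScreen streptavidin donor/nickel chelate acceptor beads (10 ug/mL final), 30 min dark, luminescence read.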
Of the large screens only hits and unclear results are named; the others gave an inactive call; ! = not active in a repeat. Rows were chosen to be rich in hits. Some 12% of all compounds tested hit in one or more screens of this group. Calls come from the whole dose curve; as a rule, active = well fitted curve in the direction sought with a large enough effect; inconclusive = small, poorly fitted or top-dose-only effect, or another doubt; inactive = no such curve, though single readings can be large; an effect the other way counts as inactive or inconclusive.

CC(O)CNCCNCc1cccs1 (configuration not stated)	G9a block 5.6µM, JMJD2A Tudor inh inconclusive
O=Cc1ccccc1OCCOc1ccccc1C=O	none
CCCc1cc(=O)[nH]c(SCC(=O)NCC2COc3ccccc3O2)n1 (configuration not stated)	none (no result: Sfp PPTase inh)
c1cc2nc(C34CC5CC(CC(C5)C3)C4)[nH]c2cn1	G9a block 14µM, JMJD2A Tudor inh 22µM, BAZ2B inh 50µM, HP1b binding inh inconclusive
Cc1ccc(C2CC(C(F)(F)F)n3ncc(C(=O)NCc4ccco4)c3N2)cc1 (configuration not stated)	G9a block 45µM, JMJD2A Tudor inh inconclusive, BAZ2B inh inconclusive
CC(C)(C)c1ccc(C2C3=C(CCCC3=O)NC3=C2C(=O)c2ccccc23)cc1 (configuration not stated)	G9a block 40µM, JMJD2A Tudor inh 25µM, BAZ2B inh inconclusive
CCC(CC)N1CCN(CC2CC=CCC2)CC1 (configuration not stated)	G9a block 10µM, Sfp PPTase inh inconclusive, JMJD2A Tudor inh 1.8µM, HP1b binding inh inconclusive (no result: BAZ2B inh)
Cc1ccc(NCc2nnc(SCC(=O)O)n2Cc2ccccc2)cc1Cl	none
COc1ccc(C(=O)NCc2ccccc2)cc1Br	none
NS(=O)(=O)c1ccc(NC(=S)NC(=O)C2CCCCC2)cc1	G9a block inconclusive
Cc1ccc(CNC(=O)c2ccc(N3CCC4(CC3)CC(c3ccccc3)=NO4)c(NC(=O)c3ccc(Br)cc3)c2)cc1	Sfp PPTase inh inconclusive
CCc1cccc(N2C(=O)N(Cc3c(F)cccc3Cl)c3ccccc3S2(=O)=O)c1	none (no result: Sfp PPTase inh)
O=C(Cn1cc(C(=S)N2CCOCC2)c2ccccc21)N1CCOCC1	none
COc1cc(OC)c2c(-c3cccc(-c4ccc(N(C)C)cc4)c3)cc(=O)oc2c1	G9a block 8.91µM, JMJD2A Tudor inh 10µM, HP1b binding inh inconclusive (no result: BAZ2B inh)
Cc1c(C(N)=O)sc(N)c1C(=O)OC(C)C	G9a block 39.8µM
COc1ccc(-n2c(CNC(=O)c3cccs3)n[nH]c2=S)cc1	G9a block 20µM, JMJD2A Tudor inh 22µM
Cc1ccc2[nH]c(CN3CCC(CO)(CC4CCCCO4)CC3)c(C)c2c1 (configuration not stated)	JMJD2A Tudor inh inconclusive, BAZ2B inh inconclusive (no result: G9a block)
Cc1noc(C)c1-c1ccc2ncnc(NCc3ccc4c(c3)OCO4)c2c1	none (no result: G9a block, BAZ2B inh, HP1b binding inh)
COc1ccc(Cn2c(C(=O)O)c(CNC3CCC(C)CC3)c3ccc(C)cc32)cc1 (configuration not stated)	G9a block inconclusive, BAZ2B inh inconclusive (no result: Sfp PPTase inh)
COc1cccc(C(=O)/C=C/Nc2cc(C)ccc2O)c1	G9a block inconclusive, Sfp PPTase inh inconclusive, JMJD2A Tudor inh 56.2µM, BAZ2B inh inconclusive
O=C(c1ccc2c3n(nc2c1)-c1ccc(Cl)cc1CO3)N1CCCCC1	Sfp PPTase inh 56.2µM
COc1ccc(-c2csc3nc(-c4cccnc4)nc(Cl)c23)cc1OC	G9a block inconclusive, Sfp PPTase inh 25µM
CN(C)c1ccc(NC(=O)Cn2cc(S(=O)(=O)Cc3cccc(Cl)c3)c3ccccc32)cc1	G9a block inconclusive (no result: Sfp PPTase inh)
COc1ccc(C(=O)CSc2nnc(-c3ccco3)n2CC2CCCO2)cc1 (configuration not stated)	Sfp PPTase inh 45µM
C=CCN(C(=O)CCc1ccccc1OC)c1nc(-c2ccc(S(C)(=O)=O)cc2)cs1	none
CC1CCc2nc3ncn(Cc4ccccc4C#N)c(=O)c3cc2C1 (configuration not stated)	none (no result: Sfp PPTase inh)
CC(=O)c1cccc(S(=O)(=O)NCCCN2CCOCC2)c1	G9a block 1.4µM (no result: Sfp PPTase inh)
